An excerpt weighted towards active compounds, which were near 2.8% of everything screened.
SNCA expr inhib: reduces expression of the alpha-synuclein gene | Potency, µM (top dose mostly 57.2 µM), most hits filed as inhibitors | AID 1671194 | HEK-293 SNCA-luciferase knock-in, luminescence, 24 h | actives 0.17% (n = 140,000); further: nearly all actives have a fitted effect of over 45% in size
SNCA viab count: counter-screen for SNCA expression inhibitors: cell viability | HEK-293-SNCA-luc viability, GF-AFC fluorescence, 24 h | Potency, µM (top dose mostly 57.1 µM), hits mostly cytotoxic | actives 0.12% (n = 150,000); further: nearly all actives have a fitted effect of over 30% in size
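HEK-293-SNCA-luc cells (1500/well) plated 24 h, then exposed 24 h to a dilution series; GF-AFC added 30 min at 37C, fluorescence 405/540 nm; normalised to medium-only and DMSO wells, Hill fit.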
KDM5B inh: blocks human KDM5B histone demethylase activity. actives 2.6% (n = 220,000). KDM5B demethylase, FDH-coupled NADH fluorescence (FDH is formaldehyde dehydrogenase). Q9UGL1. Potency, µM (series often up to 57.7 µM), hits mostly inhibitors; further: nearly all actives have a fitted effect of over 70% in size
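Here, H3K4me3 peptide (12.5 µM in substrate mix) is demethylated by KDM5BΔAP, 200 nM final, after 10 min compound exposure. Formaldehyde product is coupled through FDH (0.25 U/mL in mix) to NADH fluorescence; 30-min ΔRFU feeds dose-response curves.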
IP6K1 inhibitor: blocks human inositol hexakisphosphate kinase 1; IP6K1 kinase, ADP-Glo luminescence, 2 h; hits give low values; activity change, % (series mostly up to about 58 µM); actives 0.81% (n = 140,000); in the data active means activity change below about -25%
Target sequence (Q92551 whole entry, looked up): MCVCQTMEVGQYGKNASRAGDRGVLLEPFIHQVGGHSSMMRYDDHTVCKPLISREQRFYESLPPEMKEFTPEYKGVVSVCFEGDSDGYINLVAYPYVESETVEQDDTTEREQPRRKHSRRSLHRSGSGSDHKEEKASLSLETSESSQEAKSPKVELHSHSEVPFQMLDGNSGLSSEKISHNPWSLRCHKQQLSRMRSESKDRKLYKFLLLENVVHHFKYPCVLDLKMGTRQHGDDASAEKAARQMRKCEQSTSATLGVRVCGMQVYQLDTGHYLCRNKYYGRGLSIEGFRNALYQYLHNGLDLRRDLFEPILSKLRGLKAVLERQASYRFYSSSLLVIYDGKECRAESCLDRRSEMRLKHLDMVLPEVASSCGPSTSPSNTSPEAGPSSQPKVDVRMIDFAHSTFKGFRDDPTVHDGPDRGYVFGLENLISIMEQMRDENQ
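ADP-Glo luminescence measures ADP made by human IP6K1 during a 2 h RT reaction with ATP/IP6 (mix at 1.3 mM/130 uM); top library doses 57.5 and 19.1 uM final.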
IP6K1 conf: human IP6K1 inhibition, confirmatory; shares compounds with IP6K1 inhibitor; recombinant IP6K1 kinase, ADP-Glo luminescence, 2 h; Potency, µM (top dose mostly 49 µM), actives largely listed as inhibitors; actives 13% (n = 1,200); AID 1645852; further: nearly all actives have a fitted effect of over 65% in size
Of the large screens only hits and unclear results are named; the others gave an inactive call (follow-up assays come after a bar, where shown). Unless noted, the call rests on the fitted dose curve; in most records, active means well fitted curve in the direction sought with a large enough effect; inconclusive means small, poorly fitted or top-dose-only effect, or another doubt; inactive means no such curve, though single readings can be large; an effect the other way counts as inactive or inconclusive.

O=Cc1cccc(-c2ccccc2F)c1	IP6K1 inhibitor -29 | IP6K1 conf inconclusive
NC(=O)c1nc(Nc2ccccc2)sc1NC(=O)C1CCCCC1	none (no result: SNCA expr inhib, KDM5B inh)
COc1ccc(CCc2nc3nccc(-c4ccc(F)cc4)n3n2)cc1OC	none
C[C@]1(CO)[C@H]2Cc3sc(-c4ccccc4)nc3[C@@H](CC(=O)N3CCOCC3)[C@]2(C)CC[C@H]1O	SNCA expr inhib inconclusive, KDM5B inh inconclusive
CCSc1nc(N2CCNCC2)c2sc3c(c2n1)COC(C)(C)C3	none (no result: SNCA expr inhib, SNCA viab count, IP6K1 inhibitor)
N#Cc1cnc(N2CC3CCC(C2)N3CC(F)(F)F)s1	none
COc1cccc(CC(=O)NCC2Cn3cccc3CN2Cc2ccccc2)c1 (configuration not stated)	none (no result: KDM5B inh)
CCc1ccc(NC(=O)C2CCN(S(=O)(=O)c3cccc(-c4noc(C)n4)c3)CC2)cc1	none
O=C(NCc1cccc(C(F)(F)F)c1)c1ccc2nnc(Cc3ccco3)n2c1	IP6K1 inhibitor -30 (no result: KDM5B inh) | IP6K1 conf inconclusive
COc1cc(OC)c(NC(=O)CSCc2cc(=O)n3ccccc3n2)cc1Cl	none (no result: SNCA expr inhib, SNCA viab count, IP6K1 inhibitor)
CC1(COc2ccccc2)COc2ccc(C(=O)NCc3ccncc3)cc2N1 (configuration not stated)	KDM5B inh inconclusive
c1ccc(Nc2cnc3ccc(N4CCOCC4)nn23)cc1	none
CCOc1ccc(CN(CCc2ccc3c(c2)OCO3)Cc2cc(OC)c(OC)cc2OC)cc1	KDM5B inh inconclusive, IP6K1 inhibitor -29.5 | IP6K1 conf inactive
COc1ccc(-c2ccc3nc(-c4ccc(F)c(F)c4)oc3c2)c(OC)c1OC	none
O=C(Nc1nc2n(n1)C(c1ccc(F)cc1)CC(c1ccccc1)N2)c1ccco1 (configuration not stated)	none (no result: SNCA expr inhib, SNCA viab count, IP6K1 inhibitor)
CC(Oc1ccccc1)C(=O)OCc1cc(=O)n2nc(C(C)C)sc2n1 (configuration not stated)	IP6K1 inhibitor -30 | IP6K1 conf inactive
C=C1CCC2C(C)(C)C(O)CCC2(C)C1CCC(C)CCO (configuration not stated)	IP6K1 inhibitor -30 (no result: SNCA expr inhib, KDM5B inh) | IP6K1 conf inconclusive
CCOC(=O)Cc1ccc(NC(=O)N2CCC(CN3CCC(C)CC3)CC2)cc1	none
CC(=O)c1cccc(NC(=O)Cn2ccn3nc(-c4ccc(F)cc4)c(CO)c3c2=O)c1	SNCA expr inhib inconclusive, IP6K1 inhibitor -30 | IP6K1 conf inactive
c1cc(N[C@@H]2CCNC2)nc(-c2cnc3ccc(-c4cn[nH]c4)cn23)c1	SNCA expr inhib inconclusive, IP6K1 inhibitor -39 (no result: KDM5B inh) | IP6K1 conf inconclusive
Cc1ccc(NC(=O)c2cc(S(=O)(=O)NC3CCCCCC3)ccc2F)cc1F	SNCA expr inhib inconclusive, SNCA viab count inconclusive, IP6K1 inhibitor -27 | IP6K1 conf inactive
O=C(NC1CCCN(CCn2nc3n(c2=O)CCCC3)C1)c1ccccc1F (configuration not stated)	none (no result: SNCA expr inhib, SNCA viab count, KDM5B inh)
Cc1ccc2nc(C3CCCN(Cc4cccc(-c5cccs5)c4)C3)[nH]c(=O)c2c1 (configuration not stated)	SNCA expr inhib inconclusive, KDM5B inh inconclusive
O=C(Nc1cc2cc[nH]c2cn1)c1ccccc1	SNCA expr inhib 1.52µM, SNCA viab count inconclusive, IP6K1 inhibitor -28.1 (no result: KDM5B inh) | IP6K1 conf inconclusive
